IL-1B inflam inh: inflammasome signaling inhibition, IL-1 beta readout. activity change, % at 57.5 µM. 360,000 tested, 4.7% active. THP-1 LPS/ATP IL-1B secretion, AlphaLISA, 16 h; active compounds read low; in the data active means activity change below about -50%; inconclusive means mostly about -30% to -49%
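THP-1 cells pretreated 1 hr with compounds (up to 57.5 uM final), then stimulated with LPS (250 ng/mL final) plus ATP (1.25 mM final); secreted IL-1B measured by AlphaLISA after 16 hr, decreased signal indicating inhibition.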
TDP1 cell noCPT: qHTS for Inhibitors of human tyrosyl-DNA phosphodiesterase 1 (TDP1): qHTS in cells in absence of CPT; DT40 Tdp1-/- hTDP1 cells, no CPT, ATP luminescence, 48 h; Potency, µM (series often up to 46.2 µM), hits mostly inhibitors; 420,000 tested, 15% active; further: nearly all actives have a fitted effect of over 55% in size
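Compound effects on proliferation are scored in DT40 Tdp1-/-;hTDP1 cells in the absence of CPT. ATP levels (CellTiter-Glo luminescence) are recorded after a ≥48 hr, 37 °C incubation.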
RORg inh: ROR gamma (mouse) transcription inhibition; Potency, µM (series often up to 53.6 µM), usual class: inhibitors; 310,000 tested, 5.4% active; P51450; Drosophila S2 Gal4-RORgamma UAS-luciferase reporter, 20 h; further: nearly all actives have a fitted effect of over 60% in size
Target sequence (P51450 whole entry, looked up, the tested form may be a part): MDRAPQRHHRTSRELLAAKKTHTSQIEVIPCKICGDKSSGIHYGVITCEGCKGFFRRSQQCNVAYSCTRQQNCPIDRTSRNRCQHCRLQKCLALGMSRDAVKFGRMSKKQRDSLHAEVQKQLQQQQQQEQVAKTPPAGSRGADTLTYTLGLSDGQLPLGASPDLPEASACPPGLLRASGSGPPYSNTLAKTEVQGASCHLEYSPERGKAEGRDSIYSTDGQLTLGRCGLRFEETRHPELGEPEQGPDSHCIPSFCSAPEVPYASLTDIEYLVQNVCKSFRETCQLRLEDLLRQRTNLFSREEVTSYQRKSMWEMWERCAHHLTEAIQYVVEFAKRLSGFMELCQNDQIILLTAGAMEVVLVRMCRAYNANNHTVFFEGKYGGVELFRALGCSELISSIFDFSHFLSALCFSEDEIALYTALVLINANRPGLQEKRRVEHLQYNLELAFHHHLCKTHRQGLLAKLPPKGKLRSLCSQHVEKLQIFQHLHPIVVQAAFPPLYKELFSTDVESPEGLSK
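Schneider cells (Drosophila), stable Gal4 DBD–ROR gamma + UAS-luc; 1 hr cmpd preincubation; Cu2+ induction 700 uM final; 20 hr ambient; luminescence.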
VP16 counter: counter-screen for ROR gamma inhibitors: Gal4-VP16 reporter. Drosophila S2 Gal4-VP16 UAS-luciferase, luminescence, 20 h. Potency, µM (highest dose often 53.6 µM), hits mostly inhibitors. 310,000 tested, 3.5% active;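 further: Gal4-VP16 expression switched on by copper sulfate through the metallothionein promoter; nearly all actives have a fitted effect of over 50% in size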
TDP1 cell CPT: growth inhibition of DT40 Tdp1-/-;hTDP1 cells with camptothecin (screen for TDP1 inhibitors); Potency, µM (doses to about 46.2 µM), usual class: inhibitors; 420,000 tested, 12% active; chicken DT40 Tdp1-/-;hTDP1 cells + 20 nM CPT, ATP luminescence, 48 h; further: nearly all actives have a fitted effect of over 55% in size
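Cell growth measured by CellTiter-Glo luminescence after a minimum 48 h, 37 C compound exposure with 20 nM CPT in Tdp1-knockout DT40 cells stably expressing hTDP1, seeded 400/well; qHTS titration format.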
ELG1 repair inh: ELG1-dependent DNA repair inhibition. HEK293T ELG1-luciferase reporter, luminescence, 16 h; DNA damage induced by 5-fluorouridine. Potency, µM (series often up to 46.1 µM), hits mostly inhibitors. 330,000 tested, 2.3% active; further: nearly all actives have a fitted effect of over 55% in size
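HEK293T cells expressing luciferase-tagged ELG1 (2,000/well) received 5-Fluorouridine plus compound or DMSO for 16 hr at 37 °C. Luciferase was read by ONE-Glo luminescence after 30 min at room temperature.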
A number is an active result; 0 = inactive; ? = inconclusive; - = not tested or not shown. Rows were chosen to be rich in hits. Some 21% of all compounds tested hit in one or more screens of this group. Unless noted, the call rests on the fitted dose curve; in most records, active means well fitted curve in the direction sought with a large enough effect; inconclusive means small, poorly fitted or top-dose-only effect, or another doubt; inactive means no such curve, though single readings can be large; an effect the other way counts as inactive or inconclusive.

SMILES	IL-1B inflam inh	TDP1 cell noCPT	RORg inh	VP16 counter	TDP1 cell CPT	ELG1 repair inh
Cc1ccc(-c2nc(SCC(=O)NCc3ccco3)c3c(=O)n(C)c(=O)n(C)c3n2)cc1	-	0	-	-	0	-
CCOc1ccc(CCNC(=O)Cn2ncc3c([nH]c4ccccc43)c2=O)cc1OCC	-	0	-	-	0	-
CC(=O)c1ccc(N2CCN(C(=O)c3cc4c(-c5ccccc5F)nn(C)c4s3)CC2)cc1	0	18µM	?	?	18µM	18µM
CCCn1c(N)c(C(=O)CSc2n[nH]c(-c3ccccc3F)n2)c(=O)n(C)c1=O	0	23µM	-	-	21µM	?
CC(C)N(C)S(=O)(=O)c1ccc(NC(=O)CSC(=S)N2CCCC2)cc1	0	0	-	-	0	0
COc1cccc(NC(=O)C2CCN(S(=O)(=O)c3ccc4c(c3)CC(C)N4C(C)=O)CC2)c1 (stereo unspecified)	0	?	?	?	15µM	0
Nc1nonc1-c1nc2ccccc2n1CC(=O)Nc1ccccc1	0	?	0	0	6.51µM	0
CCCC(=O)N1CCN(c2ccc(NC(=O)c3ccc([N+](=O)[O-])o3)cc2Cl)CC1	-110.5	5.8µM	20µM	?	0.92µM	?
CCN(CC)c1ccc(NC(=O)Cn2cc3c(n2)CCC(C)C3)c(C)c1 (stereo unspecified)	0	?	0	11µM	0	?
C[C@@H]1CN([C@H](C)CO)C(=O)CCCn2nncc2CO[C@H]1CN(C)Cc1cccc(C(F)(F)F)c1	0	0	-	-	21µM	-
O=C(N/N=C/c1c[nH]c2ccccc12)C1CC1(c1ccccc1)c1ccccc1 (stereo unspecified)	?	?	?	?	?	0
Cc1ccc2nc(-c3ccc(C)o3)c(NC3CCCC3)n2c1	-	13µM	-	-	11µM	-
Clc1ccc(C2C3=C(Nc4ncnn42)c2ccccc2CC3)cc1 (stereo unspecified)	-	-	14.1µM	?	-	0
N#C/C(=C/c1ccc(N2CCCCCC2)o1)c1cccc(F)c1	0	20.6µM	0	?	?	?
CC1=C(C(=O)N2CCCCCC2)CC(CC(=O)NCCN2CCOCC2)C(=O)N1CCCN1CCCC1=O (stereo unspecified)	-	0	-	-	0	-
O=C(c1cc2n(n1)C(C(F)(F)F)CC(c1ccco1)N2)N1CCN(c2ccccn2)CC1 (stereo unspecified)	0	26µM	0	0	?	0
CCOc1cccc2sc(N(CCCN(C)C)C(=O)Cc3ccccc3)nc12	0	0	0	0	0	0
CCC(c1nnnn1-c1ccc2c(c1)OCCO2)N1CCN(c2cc(C)ccc2C)CC1 (stereo unspecified)	0	?	-	-	?	-
COc1ccc(C2CC3(CC(C)(C)NC(=S)N3)Oc3cc(O)cc(C)c32)cc1OC (stereo unspecified)	0	?	?	0	?	0
CCOC(=O)c1cnc2c(Cl)c(Cl)ccc2c1N1CCN(C)CC1	-50	0	0	0	0	?
Cn1c(-c2ccc3c(c2)OCO3)cnc1NCc1ccc(Cl)cc1	0	18µM	0	0	?	0
Cc1ccc(-c2c(=O)n(OCc3ccccn3)c3ccccc3[n+]2[O-])cc1	-	-	0	0	-	?
COc1ccc(NC(=O)c2c(C)oc3ccc(O)c(CN4CCN(C)CC4)c23)cc1Cl	-	18.4µM	-	-	16.4µM	-
O=C(Nc1ccc(Cl)cc1)N(Cc1nc2ccccc2c(=O)[nH]1)Cc1cccs1	?	20.6µM	?	?	?	18.4µM
NC(=O)c1ccc(NC(=S)NCc2ccco2)cc1	0	0	0	0	0	0
SMILES	IL-1B inflam inh	TDP1 cell noCPT	RORg inh	VP16 counter	TDP1 cell CPT	ELG1 repair inh
Cc1cc(NC(=O)c2oc3ccccc3c2C)ccc1-n1cnnn1	-	23µM	?	?	18µM	0
COc1cccc(NC(=O)c2ccc(NCCCN3CC(C)CC(C)C3)c([N+](=O)[O-])c2)c1 (stereo unspecified)	0	?	0	0	0	?
COCCN(C(=O)CSc1nnc(-c2ccncc2)n1C)c1c(N)n(CC(C)C)c(=O)[nH]c1=O	0	0	-	-	0	-
CCOC(=O)c1sc(/S(C)=N\S(=O)(=O)c2cccc(Cl)c2)c2c1CCC=C2 (stereo unspecified)	0	16.4µM	0	0	?	0
S=C(Nc1ccc(Oc2ccccc2)cc1)NC1CCCCCC1	-76	23µM	1.8µM	3.2µM	21µM	0
CCOc1ccc(CNC(=O)Cn2c(=O)c3cccn3c3cccnc32)cc1	-	0	-	-	0	-
CC(=O)Nc1ccc(Nc2nc3ccc(C)cc3n3nnnc23)cc1	-	6.51µM	-	-	6.51µM	-
CCOc1ccc(NC(=O)c2ccccc2O)cc1	0	?	0	0	0	?
CCc1nnc(NC(=O)c2ccc(OC)c(S(=O)(=O)N3CCCC3)c2)s1	0	0	-	-	0	0
Cc1c(NC(=O)c2ccc(Cl)c([N+](=O)[O-])c2)cccc1-n1cnnn1	-99	?	-	-	?	?
O=[N+]([O-])c1ccc(N2CCN(Cc3ccccc3)CC2)s1	0	?	0	0	?	?
CCOC(=O)c1sc(NC(=O)c2ccncc2)c(C#N)c1C	0	5.2µM	?	?	6.5µM	21µM
COC(=O)c1scc(C)c1NC(=O)c1ccc(Cl)cc1	0	?	0	0	0	0
CC(=O)C1=C(C)NC(SCC(=O)c2ccc(Cl)cc2)=C(C#N)C1CC(C)C (stereo unspecified)	0	?	11µM	?	0	0
CC1(C(=O)Nc2ccc3c(c2)OCCO3)CSCC(=O)N1CCc1ccccc1F (stereo unspecified)	0	0	-	-	0	-
O=C(NC1CCCc2ccccc21)C1CCN(c2nnc(-n3cccc3)s2)CC1 (stereo unspecified)	0	?	?	0	23.1µM	?
CCOc1ccccc1NC(=O)c1c(NC(=O)C(C)Oc2ccc(Cl)cc2)sc2c1CCCCC2 (stereo unspecified)	-	?	-	-	0	-
CCOc1ccc2nc(N/C(N)=N/S(C)(=O)=O)nc(C)c2c1	?	0	0	0	0	?
CCCn1nnc(NC(=S)NC(=O)CC)n1	0	18.4µM	7.08µM	10µM	23.1µM	0
O=C(NC1=NN(c2ccccc2)CC1)Nc1ccccc1F	0	?	0	0	?	?
COc1ccc(CNc2ccncc2)c(OC)c1OC	0	0	-	-	?	-
COc1cccc(CN(C)C(=O)c2ccc(COc3ccc(Cl)cc3)cc2)c1OC	?	?	?	0	?	?
COc1ccc(CCNC(=O)c2ccc3c(c2)N(Cc2ccc(F)cc2)C(=O)c2ccccc2S3(=O)=O)cc1OC	-	12µM	-	-	?	-

Source: PubChem BioAssay
